The record followed here is ChEMBL document CHEMBL1201862, “PubChem BioAssay data set” (2004).

The campaign covered roughly 15,000 sequences. About 620 (4.1%) were called active. Rule as the data show it: active = GI50 up to about 1.1 µM and inactive = higher. These entries were drawn from the full list. Entries with a potency or affinity are not part of this list.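 Grown in 96-well plates, cells were treated for 48 hours with each compound at five concentrations. Insufficient inhibition: endpoint recorded as highest concentration tested. Here, GI50 denotes the concentration required for 50% inhibition of growth.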

The subject of the assay is M19-MEL. Description: NCI tumour cell line growth inhibition, 48 h.
“[Bis(aminomethyl)ethylmethylsilane]tetrachloroplatinum(IV), CHEMBL2146192” came in with a GI50 of 1520 nM. To “mu-(1,7-nanodiamine-N,N')bis-(cis-aminedichloroplatimum (II)), CHEMBL2146215” belongs 1360 nM; to “[Bis(aminomethyl)pentamethylenesilane]dichloropaltinum(II), CHEMBL2146202”, 5380 nM; to “[Bis(aminomethyl)tetramethylenesilane]dichloropaltinum(II), CHEMBL2146205”, 19300 nM.

The substance “[Bis(aminomethyl)tetramethylenesilane]tetrachloropaltinum(IV), CHEMBL2146189” registered a GI50 of 2830 nM. The result for “[Bis(aminomethyl)dimethylsilane]dichloroplatinum (II), CHEMBL2146201” reads 15200 nM. The result for “cis-Bis[[(trimethylsilyl)methyl]amino]tetrachloroplatinum(IV), CHEMBL2146191” reads 3370 nM; that for “[Bis(aminomethyl)diethylsilane]tetrachloroplatinum(IV), CHEMBL2146203”, 2030 nM.

Regarding “[Bis(aminomethyl)pentamethylenesilane]tetrachloropaltinum(IV), CHEMBL2146204”, the GI50 came out at 2240 nM.

In the case of “[Bis(aminomethyl)dimethylsilane]tetrachloroplatinum(IV), CHEMBL2146190”, the GI50 was 3120 nM.
